Our source for the inhibition values is ChEMBL document CHEMBL1961873, “Compounds: GSK PKIS; Assays: Nanosyn kinase panel” (2012).

Structures are written as SMILES.

Test [1] has as its target Platelet-derived growth factor receptor beta (Homo sapiens) (UniProt P09619). To be noted: at 1 µM.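 Note: each value is a mean percent inhibition.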
Test [2] has as its target Tyrosine-protein kinase FRK (Homo sapiens) (UniProt P42685). To be noted: at 0.1 µM.
Test [3] shares this target. To be noted: at 1 µM.
The target of test [4] is Protein-tyrosine kinase 2-beta (Homo sapiens) (UniProt Q14289). To be noted: at 0.1 µM.
Test [5] has the same target. To be noted: at 1 µM.
Test [6] concerns the target Proto-oncogene tyrosine-protein kinase receptor Ret (Homo sapiens) (UniProt P07949). To be noted: at 0.1 µM.
Test [7] shares this target. To be noted: at 1 µM.
For test [8], the system named is Proto-oncogene tyrosine-protein kinase receptor Ret (Homo sapiens), P07949 [V804L]. To be noted: at 0.1 µM.
For test [9] the test system is unchanged. To be noted: at 1 µM.
In test [10] the test system is Proto-oncogene tyrosine-protein kinase receptor Ret (Homo sapiens), P07949 [Y791F]. To be noted: at 0.1 µM.
The test system is the same in test [11]. To be noted: at 1 µM.
The target of test [12] is Macrophage-stimulating protein receptor (Homo sapiens) (UniProt Q04912). To be noted: at 0.1 µM.
For test [13] the target is unchanged. To be noted: at 1 µM.
Test [14] deals with Proto-oncogene tyrosine-protein kinase ROS (Homo sapiens) (UniProt P08922). To be noted: at 0.1 µM.
Test [15] shares this target. To be noted: at 1 µM.
In test [16] the target is Proto-oncogene tyrosine-protein kinase Src (Homo sapiens) (UniProt P12931). To be noted: at 0.1 µM.
Test [17] shares this target. To be noted: at 1 µM.
Test [18] concerns the target Tyrosine-protein kinase Srms (Homo sapiens) (UniProt Q9H3Y6). To be noted: at 0.1 µM.
For test [19] the target is unchanged. To be noted: at 1 µM.
The target in test [20] is Tyrosine-protein kinase SYK (Homo sapiens) (UniProt P43405). To be noted: at 0.1 µM.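 Note: reported percentages are mean inhibition values for SYK.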

Chain of Macrophage-stimulating protein receptor (Homo sapiens) (Q04912 25-304 limits assumed): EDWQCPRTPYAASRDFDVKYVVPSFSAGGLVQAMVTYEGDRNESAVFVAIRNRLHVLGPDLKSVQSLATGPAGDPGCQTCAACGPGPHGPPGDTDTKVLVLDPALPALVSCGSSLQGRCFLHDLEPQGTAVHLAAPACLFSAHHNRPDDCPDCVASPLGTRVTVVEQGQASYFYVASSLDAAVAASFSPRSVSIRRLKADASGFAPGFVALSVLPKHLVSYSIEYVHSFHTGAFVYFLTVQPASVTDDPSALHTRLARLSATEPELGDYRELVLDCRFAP
Chain of Macrophage-stimulating protein receptor (Homo sapiens) (Q04912 310-1400 limits assumed): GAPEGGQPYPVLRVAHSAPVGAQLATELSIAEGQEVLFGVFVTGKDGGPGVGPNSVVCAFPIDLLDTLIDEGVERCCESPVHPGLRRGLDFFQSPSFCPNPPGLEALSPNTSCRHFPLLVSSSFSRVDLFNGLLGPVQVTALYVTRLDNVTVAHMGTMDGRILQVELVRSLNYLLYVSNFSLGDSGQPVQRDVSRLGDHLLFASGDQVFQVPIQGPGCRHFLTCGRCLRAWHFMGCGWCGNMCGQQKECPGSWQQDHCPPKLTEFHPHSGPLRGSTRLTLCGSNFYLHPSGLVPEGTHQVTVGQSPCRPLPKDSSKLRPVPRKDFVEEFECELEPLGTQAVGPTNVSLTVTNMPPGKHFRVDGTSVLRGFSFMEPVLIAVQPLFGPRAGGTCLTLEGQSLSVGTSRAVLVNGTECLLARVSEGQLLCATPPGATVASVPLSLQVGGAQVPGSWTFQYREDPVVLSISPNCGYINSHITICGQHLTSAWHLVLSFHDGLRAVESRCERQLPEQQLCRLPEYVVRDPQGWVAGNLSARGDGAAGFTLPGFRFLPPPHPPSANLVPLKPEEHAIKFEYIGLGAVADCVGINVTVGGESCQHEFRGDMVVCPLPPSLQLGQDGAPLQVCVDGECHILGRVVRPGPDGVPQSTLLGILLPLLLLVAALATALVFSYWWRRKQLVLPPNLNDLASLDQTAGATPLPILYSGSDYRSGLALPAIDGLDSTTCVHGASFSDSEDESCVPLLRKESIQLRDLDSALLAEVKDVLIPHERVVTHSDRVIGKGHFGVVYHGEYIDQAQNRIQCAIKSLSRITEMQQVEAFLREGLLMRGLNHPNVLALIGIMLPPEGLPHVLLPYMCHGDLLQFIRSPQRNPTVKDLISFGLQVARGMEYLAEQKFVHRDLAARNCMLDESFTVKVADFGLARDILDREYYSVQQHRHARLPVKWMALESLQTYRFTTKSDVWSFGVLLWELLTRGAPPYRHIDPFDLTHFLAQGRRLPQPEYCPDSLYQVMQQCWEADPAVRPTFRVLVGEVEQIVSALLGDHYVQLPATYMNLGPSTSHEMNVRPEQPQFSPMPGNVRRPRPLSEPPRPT
Chain of Proto-oncogene tyrosine-protein kinase ROS (Homo sapiens) (P08922 whole entry): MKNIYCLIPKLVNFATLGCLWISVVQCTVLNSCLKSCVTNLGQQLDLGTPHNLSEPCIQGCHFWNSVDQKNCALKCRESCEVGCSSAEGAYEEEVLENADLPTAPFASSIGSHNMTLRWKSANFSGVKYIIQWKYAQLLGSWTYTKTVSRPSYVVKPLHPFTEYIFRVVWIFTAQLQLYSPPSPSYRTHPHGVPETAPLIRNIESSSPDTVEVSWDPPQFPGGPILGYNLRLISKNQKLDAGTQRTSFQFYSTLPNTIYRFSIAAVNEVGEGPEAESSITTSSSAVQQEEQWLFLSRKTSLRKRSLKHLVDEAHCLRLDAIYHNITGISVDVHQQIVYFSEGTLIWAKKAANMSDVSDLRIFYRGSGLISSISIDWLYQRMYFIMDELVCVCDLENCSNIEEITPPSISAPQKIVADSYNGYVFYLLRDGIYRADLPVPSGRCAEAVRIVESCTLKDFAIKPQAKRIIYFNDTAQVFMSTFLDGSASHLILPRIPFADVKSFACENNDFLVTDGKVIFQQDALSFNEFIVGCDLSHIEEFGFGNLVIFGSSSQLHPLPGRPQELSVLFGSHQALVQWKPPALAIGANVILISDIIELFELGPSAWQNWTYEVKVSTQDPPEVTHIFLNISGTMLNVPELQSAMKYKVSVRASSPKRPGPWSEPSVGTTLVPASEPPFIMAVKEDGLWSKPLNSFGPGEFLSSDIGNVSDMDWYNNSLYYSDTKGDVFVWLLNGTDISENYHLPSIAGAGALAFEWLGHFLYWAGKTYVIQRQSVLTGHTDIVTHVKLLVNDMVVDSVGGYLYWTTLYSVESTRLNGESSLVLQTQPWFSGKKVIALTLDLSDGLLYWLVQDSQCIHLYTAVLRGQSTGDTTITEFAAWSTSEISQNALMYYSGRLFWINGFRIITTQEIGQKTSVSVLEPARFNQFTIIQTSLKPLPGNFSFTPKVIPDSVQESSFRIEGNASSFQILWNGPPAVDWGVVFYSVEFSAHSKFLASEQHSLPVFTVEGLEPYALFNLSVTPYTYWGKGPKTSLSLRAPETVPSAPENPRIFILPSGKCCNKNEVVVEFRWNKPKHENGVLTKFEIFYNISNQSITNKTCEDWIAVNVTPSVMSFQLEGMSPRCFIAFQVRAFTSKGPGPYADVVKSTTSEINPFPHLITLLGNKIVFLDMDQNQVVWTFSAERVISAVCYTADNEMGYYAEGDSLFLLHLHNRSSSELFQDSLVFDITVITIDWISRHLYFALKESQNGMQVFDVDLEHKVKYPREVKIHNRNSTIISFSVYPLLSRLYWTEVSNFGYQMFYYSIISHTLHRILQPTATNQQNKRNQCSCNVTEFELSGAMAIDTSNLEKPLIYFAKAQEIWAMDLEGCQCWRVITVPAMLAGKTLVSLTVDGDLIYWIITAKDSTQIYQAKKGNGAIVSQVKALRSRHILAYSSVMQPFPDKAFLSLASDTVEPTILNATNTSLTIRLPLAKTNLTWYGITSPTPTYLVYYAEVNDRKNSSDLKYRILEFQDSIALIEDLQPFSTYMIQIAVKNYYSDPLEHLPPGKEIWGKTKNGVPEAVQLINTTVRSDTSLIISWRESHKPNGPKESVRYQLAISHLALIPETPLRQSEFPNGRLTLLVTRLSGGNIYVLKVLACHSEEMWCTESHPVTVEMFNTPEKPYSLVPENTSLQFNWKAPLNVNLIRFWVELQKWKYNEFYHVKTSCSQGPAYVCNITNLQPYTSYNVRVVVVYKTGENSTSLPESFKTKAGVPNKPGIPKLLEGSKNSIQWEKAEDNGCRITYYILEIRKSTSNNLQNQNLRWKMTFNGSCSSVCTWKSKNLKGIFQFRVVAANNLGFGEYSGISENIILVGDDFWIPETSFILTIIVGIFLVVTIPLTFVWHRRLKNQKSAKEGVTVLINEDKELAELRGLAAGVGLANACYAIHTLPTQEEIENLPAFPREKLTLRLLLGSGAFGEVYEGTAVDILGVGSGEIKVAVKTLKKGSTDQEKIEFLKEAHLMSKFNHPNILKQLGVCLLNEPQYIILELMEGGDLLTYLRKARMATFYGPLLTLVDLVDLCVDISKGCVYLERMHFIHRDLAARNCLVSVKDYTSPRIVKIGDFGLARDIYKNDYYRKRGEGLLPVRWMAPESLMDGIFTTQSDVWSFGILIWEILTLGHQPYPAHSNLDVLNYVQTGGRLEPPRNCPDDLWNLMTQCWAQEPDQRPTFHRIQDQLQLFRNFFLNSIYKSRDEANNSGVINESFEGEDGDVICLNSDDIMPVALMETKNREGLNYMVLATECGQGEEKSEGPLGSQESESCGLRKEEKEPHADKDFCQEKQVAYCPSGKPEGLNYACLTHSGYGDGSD
Chain of Proto-oncogene tyrosine-protein kinase receptor Ret (Homo sapiens) (P07949 whole entry): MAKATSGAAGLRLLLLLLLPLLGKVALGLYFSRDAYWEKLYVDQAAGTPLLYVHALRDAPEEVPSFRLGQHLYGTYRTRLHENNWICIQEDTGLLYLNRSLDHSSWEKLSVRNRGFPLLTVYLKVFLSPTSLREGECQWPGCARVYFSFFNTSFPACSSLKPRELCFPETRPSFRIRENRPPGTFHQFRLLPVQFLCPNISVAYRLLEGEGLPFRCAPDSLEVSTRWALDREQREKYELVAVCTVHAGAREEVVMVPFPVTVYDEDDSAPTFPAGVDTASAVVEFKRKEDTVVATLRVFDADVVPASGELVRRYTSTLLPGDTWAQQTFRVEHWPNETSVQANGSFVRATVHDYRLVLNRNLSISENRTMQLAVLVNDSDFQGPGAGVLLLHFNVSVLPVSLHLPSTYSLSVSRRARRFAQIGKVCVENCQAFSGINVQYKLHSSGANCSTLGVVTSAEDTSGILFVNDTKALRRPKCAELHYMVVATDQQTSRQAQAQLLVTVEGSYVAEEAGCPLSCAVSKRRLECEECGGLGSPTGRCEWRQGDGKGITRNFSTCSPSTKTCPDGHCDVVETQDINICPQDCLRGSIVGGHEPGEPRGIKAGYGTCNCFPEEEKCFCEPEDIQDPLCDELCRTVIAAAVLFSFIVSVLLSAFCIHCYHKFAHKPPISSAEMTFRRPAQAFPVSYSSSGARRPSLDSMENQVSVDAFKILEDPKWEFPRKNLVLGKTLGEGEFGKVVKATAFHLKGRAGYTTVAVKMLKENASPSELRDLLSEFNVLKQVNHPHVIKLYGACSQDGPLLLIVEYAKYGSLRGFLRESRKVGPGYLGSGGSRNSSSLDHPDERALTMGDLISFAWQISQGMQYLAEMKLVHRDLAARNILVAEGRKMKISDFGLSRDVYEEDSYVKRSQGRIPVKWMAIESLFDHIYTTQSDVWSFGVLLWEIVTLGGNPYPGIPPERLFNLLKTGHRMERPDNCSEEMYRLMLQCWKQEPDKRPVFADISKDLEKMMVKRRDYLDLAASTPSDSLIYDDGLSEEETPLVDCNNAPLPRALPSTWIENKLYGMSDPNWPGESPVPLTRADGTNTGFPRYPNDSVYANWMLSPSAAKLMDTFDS
Chain of Proto-oncogene tyrosine-protein kinase receptor Ret (Homo sapiens), P07949 [V804L] (P07949 whole entry V804L): as the sequence (P07949 whole entry) above, with V804L counted along it
Chain of Proto-oncogene tyrosine-protein kinase receptor Ret (Homo sapiens), P07949 [Y791F] (P07949 whole entry Y791F): as the sequence (P07949 whole entry) above, with Y791F counted along it

For `Clc1ccc(-c2nn3ncccc3c2-c2ccnc(Nc3ccccc3)n2)cc1`, the inhibition – broadly, the relative decrease from the control value, in per cent – was 39.4% in test [1]; 0.95% in [2]; 3.48% in test [3]; 7.96% in [4]; 14.7% in test [5]; 8.76% in test [6]. In addition, the inhibition in test [7] is 42%; in test [8], 4.29%; in [9], 4.92%; in test [10], 9.6%; in test [11], 42.2%; in test [12] it was -2.2%. For the same compound, the inhibition in test [13] was determined as 4.63%; in test [14], 4.17%; in [15], 9.1%; in test [16], 6.5%; in [17] it was 39.3%; in [18], 1.99%. In addition, the inhibition in test [19] was 5.97%; in [20], -4.66%.
As to `FC(F)(F)c1cccc(-c2nn3ncccc3c2-c2ccnc(Nc3ccc4c(c3)OCCO4)n2)c1`, the inhibition in [1] is 14.4%; in test [2] it was 0.89%; in [3], 5.26%; in test [4] it was -0.64%; in test [5], 13.1%; in test [6], 7.52%. Moreover, the inhibition in test [7] turned out to be 31.8%; in test [8] it was 4.11%; in test [9], 2.86%; in [10] it was 7.75%; in test [11], 22.1%; in [12] it was 5.16%. For the same compound, the inhibition in [13] was 4.5%; in test [14] it was 1.05%; in test [15], 4.18%; in test [16], 12.8%; in test [17], 47.9%; in test [18], 0.82%. The inhibition amounted to 2.59% in [19] and 0.9% in [20].
Regarding `O=S(=O)(CCNCc1ccc(-c2ccc3ncnc(Nc4ccc(OCc5cccc(F)c5)c(Cl)c4)c3c2)o1)c1ccccc1`, the inhibition in test [1] came out at 12.2%; in test [2], 4.29%; in test [3], 3.5%; in test [4], 5.1%; in test [5], 12.9%; in [6], 6.34%. Also, the inhibition worked out at 3.04% in test [7]; 7.31% in test [8]; 9.24% in test [9]; 10.8% in test [10]; 15.4% in test [11]; 1.71% in test [12]. Further, the inhibition in test [13] is 2.9%; in test [14], 4.44%; in [15] it was 6.24%; in [16], 9.13%; in test [17] it was 8.52%; in test [18] it was -1.84%. The inhibition is -3.16% in [19] and -4.56% in [20].
With `CC(C)(CO)CNC(=O)c1ccc2c(c1)/C(=N/Nc1ccc(S(N)(=O)=O)cc1)C(=O)N2`, the inhibition in test [1] was 72.3%; in test [2], -0.08%; in test [3], -0.01%; in [4], -4.01%; in test [5], 18.8%; in test [6] it was 9.94%. Further, the inhibition came out at 49.1% in test [7]; 33.5% in test [8]; 72.5% in test [9]; 13.8% in test [10]; 56.3% in test [11]; 3.52% in [12]. The inhibition in test [13] was 2.41%; in test [14], 0.74%; in test [15], 3.7%; in [16] it was 5.77%; in test [17], 34.2%; in [18], -0.93%. Also, the inhibition in test [19] was found to be 0.39%; in [20], 0.61%.
On to `NC(=O)c1sc(-n2cnc3ccc(C(F)(F)F)cc32)cc1OCc1ccccc1Br`, for which the inhibition stood at 7.98% in test [1]; 2.51% in [2]; 2.35% in [3]; 9.64% in [4]; 12.8% in test [5]; 1.18% in test [6]. For the same compound, the inhibition is 4.33% in [7]; 2.41% in [8]; 3.36% in [9]; 3.67% in [10]; 11.1% in test [11]; 4.35% in [12]. Also, the inhibition in test [13] was 5.41%; in test [14], 3.4%; in [15], 9.36%; in [16] it was 1.66%; in [17], 10.1%; in [18], -1.61%. In addition, the inhibition in [19] was -2.09%; in test [20] it was -5.63%.
Consider `COc1ccc(-c2nn3ncccc3c2-c2ccnc(Nc3ccc4c(c3)OCCO4)n2)cc1`, for which the inhibition in test [1] was 20.6%; in [2], 0.87%; in test [3] it was 3.44%; in test [4], -3.39%; in test [5] it was 10.2%; in test [6], 8.94%. In addition, the inhibition is 47.3% in test [7]; 3.01% in [8]; 3.4% in test [9]; 11.7% in test [10]; 56.2% in [11]; -3.38% in test [12]. The inhibition was 8.88% in [13]; 6.79% in test [14]; 21.9% in [15]; 7.57% in [16]; 51.7% in test [17]; 0.02% in [18]. Besides, the inhibition came out at 0.99% in test [19] and 1.19% in test [20].
`COc1ccc2[nH]c3c4[nH]c5ccc(OC)cc5c4c4c(c3c2c1)C(=O)NC4=O`: the inhibition in [1] is 85.1%; in test [2] it was -0.26%; in [3], 0.68%; in [4] it was 29.5%; in [5], 80.6%; in test [6], 40.5%. Further, the inhibition was found to be 77.3% in test [7]; 71% in test [8]; 82.1% in [9]; 44.8% in test [10]; 67.3% in [11]; 6.28% in [12]. In addition, the inhibition in test [13] is 16.9%; in test [14], 55.8%; in [15], 79.1%; in [16], -1.01%; in [17] it was 20.4%; in test [18], 3.34%. Further, the inhibition is 15.6% in test [19] and -7.81% in [20].
As to `[O-][S+]1CCN(Cc2ccc(-c3ccc4ncnc(Nc5ccc(OCc6cccc(F)c6)c(Cl)c5)c4c3)o2)CC1`, the inhibition came out at 8% in test [1]; 4.01% in test [2]; 4.89% in [3]; 4.76% in [4]; 11.7% in [5]; 3.9% in test [6]. Further, the inhibition in test [7] came out at 8.36%; in [8] it was 7.71%; in test [9], 16.5%; in test [10], 6.06%; in test [11] it was 9.63%; in [12], 3.82%. The inhibition in [13] worked out at 6.8%; in [14], 4.15%; in [15], 2.36%; in [16], 8.56%; in [17], 10.2%; in test [18], 0.4%. Moreover, the inhibition in test [19] is -1.62%; in test [20] it was 2.13%.
Take `c1ccc(-c2nc3n(c2-c2ccc4c(c2)OCO4)CCC3)nc1`: the inhibition was 4.62% in [1]; 0.91% in [2]; 0.2% in test [3]; 5.1% in test [4]; 6.96% in [5]; 2.81% in [6]. The inhibition is 4.44% in [7]; 1.37% in test [8]; 1.16% in test [9]; 2.63% in test [10]; 1.82% in [11]; 0.69% in test [12]. Besides, the inhibition is 1.59% in test [13]; 4.52% in test [14]; 4.91% in [15]; -7.85% in test [16]; 2.73% in [17]; -0.53% in test [18]. Further, the inhibition in [19] is -1.55%; in [20], -1.33%.
For the compound `N#Cc1c(NC(=O)c2ccc(F)cc2)sc2c1CCCC2`, the inhibition worked out at 5.64% in [1]; 0.6% in test [2]; 1.01% in test [3]; 1% in test [4]; 1.23% in [5]; 0.59% in [6]. Besides, the inhibition in [7] was -0.03%; in [8], 1.83%; in [9], 2.29%; in [10], 1.07%; in [11] it was 7.62%; in test [12], 1.04%. For the same compound, the inhibition in [13] is 2.12%; in test [14], 0.38%; in test [15], 4.13%; in test [16] it was 4.79%; in test [17], 1.56%; in test [18], -1.11%. Further, the inhibition in test [19] was -0.62%; in [20], -2.1%.
On to `CS(=O)(=O)CCNCc1coc(-c2ccc3ncnc(Nc4ccc(OCc5ccccc5)cc4)c3c2)c1`, for which the inhibition was 5.87% in test [1]; 1.08% in test [2]; 0.27% in [3]; 3.8% in test [4]; 3.38% in test [5]; 3.04% in [6]. For the same compound, the inhibition was 8.54% in test [7]; 3.88% in [8]; 5.06% in [9]; 6.2% in test [10]; 8.25% in test [11]; -5.7% in [12]. The inhibition in test [13] is 2.31%; in test [14], 4.75%; in [15], 4.27%; in test [16] it was 8.85%; in [17], 10.9%; in test [18], 3.44%. Besides, the inhibition in [19] turned out to be 3.19%; in [20] it was 2.29%.
For `COc1ccc2c(-c3ccnc(Nc4cccc(OC(F)(F)F)c4)n3)cnn2n1`, the inhibition in [1] stood at 32.6%; in test [2], 1.94%; in test [3], 1.99%; in [4], 14.4%; in [5] it was 59.9%; in test [6], 3.2%. The inhibition in [7] stood at 8.79%; in test [8] it was 3.12%; in test [9], 12.5%; in test [10], 1.41%; in [11] it was 11.9%; in [12], 2.53%. Further, the inhibition was 9.83% in test [13]; 11.1% in [14]; 46.5% in test [15]; 5.55% in test [16]; 23.6% in [17]; -1.28% in test [18]. The inhibition in test [19] is 1.58%; in test [20], -2.58%.
